# LMP1 NFkB inh – Epstein-Barr LMP1 NF-kappaB reporter inhibition | LMP1-induced NF-kappaB luciferase reporter cells, luminescence | inhibition, % at 12.5 µM | actives 0.69% (n = 350,000) | AID 504558; in the data active = inhibition above about 41%; inconclusive = no clear call, values can overlap the other calls;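 note: 0% = neutral control wells and 100% = reference inhibitor control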
# TWEAK Fn14 block – TWEAK-Fn14 signaling inhibition | AID 1159606 | actives 2% (n = 360,000) | inhibition, % at 10 µM | TWEAK-stimulated Fn14 reporter cells, luciferase luminescence, 8 h; in the data active = inhibition above about 50%
# TROY signal inh – blocks TROY-dependent signaling in reporter cells; Q293 LMP1-TROYcd NF-kB luciferase reporter, 4 h; inhibition, % at 10 µM; actives 0.98% (n = 360,000); AID 1347056;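 active = compounds whose plate-normalised and pattern-corrected inhibition of the luciferase reporter signal at the single screening dose is 50% or more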
# LGR2 antag – blocks bursicon-induced cAMP signaling via Drosophila LGR2; HEK293 LGR2, CRE-luciferase, bursicon-stimulated, 4 h; inhibition, % at 9.99 µM; actives 0.35% (n = 380,000);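 active = drop in luminescence signal, shown as inhibition above about 50% in the replicate tests, limit read from the data, passing the limit was not always enough; inconclusive = probably only some replicates passing the limit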;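 note: agonist challenge used bursicon conditioned medium at about half maximal strength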
# PAX8 reporter – PAX8 transcriptional activity inhibition; AID 652154; RMG-I TPO-luciferase reporter, SteadyGlo, 24 h; actives 1.2% (n = 360,000); inhibition, % at 12.6 µM;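 active = mean replicate inhibition at least 60% with every replicate also reaching 60%; inconclusive = only one of the two criteria is met; inactive = mean below 60% and not all replicates reaching 60%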;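 note: luciferase light reporting Pax8 driven TPO promoter activity; plate controls were median of neutral control wells for no effect and mitoxantrone controls for full effect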
# EWS-Fli block – EWS/Fli transcriptional activity inhibition; A673 NR0B1-luciferase reporter, viability-normalised; inhibition, % at 12.6 µM; actives 0.67% (n = 350,000); AID 651661;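 active = mean inhibition of at least 50% after viability correction, with every replicate also passing that limit; inconclusive = mean reaches 50% but only one of two replicates passes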;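 note: firefly luciferase signal divided by Alamar Blue viability fluorescence both relative to DMSO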
# An asterisk follows results filed as active; ? = inconclusive; · = not tested or not shown. Most compounds without a hit are left out; they make up all but 3.2% or so of the library.
SMILES,LMP1 NFkB inh,TWEAK Fn14 block,TROY signal inh,LGR2 antag,PAX8 reporter,EWS-Fli block
O=C(Nc1ccc(Cl)c(Cl)c1)Nc1nccs1,66*,17,5,-53,-56,38
COc1ccc(/C=C2/SC(=S)NC2=O)cc1OCc1ccccc1,0,-8,51*,-8,15,7
CCOC(=O)N1CCC(NC(=O)c2cc3cc4cc(OC)ccc4nc3o2)CC1,1,7,-6,·,0,·
Cc1ccc(C)c(-c2nc3cc(N)ccc3o2)c1,-13,67*,·,·,·,·
O=S1(=O)c2ccc(Br)cc2OC(COCc2ccccc2)CN1Cc1ccccc1 (configuration not stated),3,7,2,6,2,-11
COC(=O)c1cc(Cl)c(NC(=O)c2ccc(C(C)(C)C)cc2)cc1OC,11,-6,-2,-4,·,·
Cc1ccc(N/N=C(\C#N)C(N)=S)cc1C,?,62*,58*,·,4,-10
CCOc1cc(C(=O)Nc2cccnc2)cc(OCC)c1OCC,0,21,52*,-9,24,16
N/C(=N\OC(=O)c1ccc(Cl)cc1Cl)c1ccc(Cl)cc1,-19,71*,67*,·,·,·
COc1cc(CN2CC3(CCN(S(=O)(=O)c4cn(C)cn4)CC3)c3c(n(C)c4cc(OC)ccc34)[C@H]2CO)cc(OC)c1,·,·,·,-8,-8,-7
Cc1noc(C)c1S(=O)(=O)N(C)C[C@H]1OCCCC[C@H](C)Oc2ccc(NS(=O)(=O)c3ccc(Cl)cc3)cc2C(=O)N([C@@H](C)CO)C[C@@H]1C,·,·,·,1,47,3
CCN1[C@@H]2c3ccc(-c4ccncc4)c(=O)n3C[C@H]1[C@H](CO)[C@H]2C(=O)NCCc1cn(C)cn1,·,·,·,11,-10,-4
C[C@H](CO)N1C[C@H](C)[C@H](CN(C)S(=O)(=O)c2cccc(F)c2)OCc2ccccc2-c2c(n(C)c3ccccc23)C1=O,8,26,18,7,104*,11
CC(C)c1c(C(=O)N/N=C/c2ccc(OCc3ccccc3)cc2)nnn1-c1nonc1N,-7,-34,-19,-29,-75,·
Cc1ccc2[nH]nc(C(=O)N3CCCC(C(=O)c4ccc(Cl)cc4)C3)c2c1 (configuration not stated),0,59*,48,2,32,3
CC1(C)CSC(=NCc2ccccc2)N1C(=O)c1cccc([N+](=O)[O-])c1,-3,4,1,-23,69*,-22
O=C(C[C@@H]1C[C@@H]2c3cc(NC(=O)NC4CCCC4)ccc3O[C@@H]2[C@H](CO)O1)NCCN1CCCCC1,·,·,·,-13,-27,-2
Cc1ccc(NC2=Nc3ccccc3CC2)cc1,1,72*,61*,·,·,·
O=C(Nc1cccc(F)c1)N1CCCCN2[C@@H](CO)[C@H](c3ccc(C#Cc4ccccc4)cc3)[C@@H]2C1,·,·,·,-1,94*,16
C[C@@H]1CN([C@H](C)CO)C(=O)c2cc(C#CC3CCCC3)cnc2O[C@H]1CN(C)C(=O)c1ccncc1,·,·,·,9,15,6
CC1=CC(=O)C(C(C)C)=C/C1=N/OS(=O)(=O)c1ccccc1,-21,89*,47,·,94*,42
Cc1noc(C)c1NC(=O)Nc1ccc2c(c1)C(=O)N([C@H](C)CO)C[C@H](C)[C@@H](CN(C)C(=O)NC(C)C)OCCCC[C@@H](C)O2,·,·,·,9,-30,-2
CN(C)c1ccc(-c2nc3cc(N)ccc3o2)cc1,37,74*,-29,?,33,65*
COc1ccccc1-c1cc(C(F)(F)F)nc(S(C)(=O)=O)n1,-5,19,53*,·,·,·
COCC#Cc1ccc([C@H]2[C@H](CO)N3C(=O)CN(C(=O)c4ccncc4)C[C@@H]23)cc1,·,·,·,7,-19,2
C[C@@H]1CCCCO[C@H](CN(C)Cc2ccncc2)[C@H](C)CN([C@H](C)CO)C(=O)c2cc(NC(=O)Nc3ccc(C(F)(F)F)cc3)ccc2O1,·,·,·,-6,95*,19
COc1cc(/C=N/NC(=O)Nc2cccc3nsnc23)cc(OC)c1OC,4,31,18,·,·,·
NNC(=O)COc1ccc(-c2nccc(-c3ccc(F)cc3)n2)cc1,24,55*,14,-25,-25,43
C[C@H](CO)N1C[C@H](C)[C@@H](CN(C)C(=O)Nc2ccc3c(c2)OCO3)Oc2ccc(NS(C)(=O)=O)cc2CC1=O,·,·,·,20,1,-9
